# From PubChem BioAssay
# Activity calls are given as the source filed them.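 How the source made its calls: active means inhibition at or above 50% relative to wild type and mutant plate controls; inactive means inhibition below 50%.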
# Test: loss of swimming-algae plug formation – whole organism, Chlamydomonas reinhardtii, WT vs cilia-less mutant, absorbance, 96-well, primary screen (AID 463189);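 further: 0% = wild type cc124 cells in DMSO and 100% = ciliumless bld1 mutant cells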
# Conditions: Chlamydomonas reinhardtii gravitaxis, OD600 absorbance, 2 days; at 10 µM; hits give high values
row,Compound,inhibition
1,CCCNC(C)C(=O)Nc1ccccc1C (stereo not given),6.52% (inactive)
2,O=C(O)CN(CCN(CC(=O)O)CC(=O)O)CCN(CC(=O)O)CC(=O)O,6.57% (inactive)
3,CC(=O)N[C@H](C(=O)O)C(C)(C)SN=O,3.53% (inactive)
4,CN(C)c1nc(N)c(C(=O)N=C(N)N)nc1Cl,1.32% (inactive)
5,O=c1ccc2c(OCCCCc3ccccc3)c3ccoc3cc2o1,10.5% (inactive)
6,Nc1c2c(nc3ccccc13)CCCC2,-5.5% (inactive)
7,NC(N)=N/N=C/c1c(Cl)cccc1Cl,3.64% (inactive)
8,CSc1ccc(C(=O)c2[nH]c(=O)[nH]c2C)cc1,-1.05% (inactive)
9,O=C(O)CC1CCCc2ccccc2C1O (stereo not given),4.59% (inactive)
10,CN=C(NC#N)Nc1ccc(C2=NNC(=O)CC2C)cc1 (stereo not given),-4.34% (inactive)
11,CN1CCc2cccc3c2C1Cc1ccc(O)c(O)c1-3 (stereo not given),-7.51% (inactive)
12,Nc1ccc(N2C(=O)c3ccccc3C2=O)c(Cl)c1,-0.463% (inactive)
13,CCCn1cnc2c1c(=O)n(CCCCC(C)=O)c(=O)n2C,3.15% (inactive)
14,CC(N)(Cc1ccc(O)cc1)C(=O)O (stereo not given),1.6% (inactive)
15,CCc1cccc(N(C)C(N)=Nc2cccc3ccccc23)c1,-1.11% (inactive)
16,Nc1nc2ccc(Cl)cc2c2nc(-c3ccco3)nn12,1.54% (inactive)
17,CCC(CO)Nc1nc(NCc2ccccc2)c2ncn(C(C)C)c2n1 (stereo not given),-6.72% (inactive)
18,O=C1C(SCCO)=C(SCCO)C(=O)c2ccccc21,152% (active)
19,CC[C@@H]1Cc2cc(O)ccc2C2=C1c1ccc(O)cc1C[C@H]2CC,0.094% (inactive)
20,NCCNS(=O)(=O)c1cccc2cnccc12,-4.46% (inactive)

row,Compound,inhibition
1,CO/N=C(\C(=O)N[C@@H]1C(=O)N2C(C(=O)O)=C(CSc3nc(=O)c(O)nn3C)CSC12)c1csc(N)n1 (stereo not given in full),7.64% (inactive)
2,O=c1[nH]c2cc([N+](=O)[O-])c([N+](=O)[O-])cc2[nH]c1=O,5.09% (inactive)
3,CC(C)[C@@H](CO)Nc1nc(Nc2cccc(Cl)c2)c2ncn(C(C)C)c2n1,-2.67% (inactive)
4,CSC(N)=NCCC[C@H](N)C(=O)O,9.75% (inactive)
5,C=CCN1CCc2cc(O)c(O)cc2C(c2ccccc2)C1 (stereo not given),8.31% (inactive)
6,COc1ccc(NC(=O)/C=C/c2ccc(Cl)cc2)cc1,6.25% (inactive)
7,Nc1ncnc2c1ncn2C1CCCO1 (stereo not given),-5.2% (inactive)
8,CC(C)Cn1c(=O)n(C)c(=O)c2[nH]cnc21,1.72% (inactive)
9,O=C(OCCN1CCCCC1)c1c[nH]c2ccccc12,5.42% (inactive)
10,O=C(O)CCCCCC[C@H]1C(=O)NC(=O)N1CC[C@@H](O)C1CCCCC1,-0.469% (inactive)
11,NCCC(=O)NCCc1cnc[nH]1,3.88% (inactive)
12,N=C(N)SCCc1cnc[nH]1,2% (inactive)
13,Nc1ccn([C@@H]2O[C@H](CO)[C@@H](O)[C@@H]2O)c(=O)n1,0.194% (inactive)
14,C#C[C@]1(O)CC[C@H]2[C@@H]3CCC4=Cc5oncc5CC4(C)[C@H]3CCC21C (stereo not given in full),4.97% (inactive)
15,O=C(O)CCC(=O)N1CCCC1C(=O)O (stereo not given),0.347% (inactive)
16,O=C(CCc1ccc(O)cc1)c1c(O)cc(O)cc1O,-0.519% (inactive)
17,CC1CC2C3CCC4=CC(=O)C=C[C@]4(C)[C@@]3(F)[C@@H](O)C[C@]2(C)[C@@]1(O)C(=O)CO (stereo not given in full),5.99% (inactive)
18,c1ccc(C2CN3CCSC3=N2)cc1 (stereo not given),45.3% (inactive)
19,CCCC(=O)NCCc1c2n(c3ccc(OC)cc13)Cc1ccccc1-2,-1.81% (inactive)
20,CCCCCCCCCCCCCCCC(=O)NCC(COP(=O)([O-])OCC[N+](C)(C)C)OCC (stereo not given),-1.73% (inactive)
